From PubChem BioAssay
Most compounds without a hit are left out; they make up all but 2.8% or so of the library.
KKLEB cytotox: cytotoxicity in KKLEB CF airway cells, primary screen, cytotoxicity control for CF NF-kB inhibitor project, cell-based, uHTS, fluorescence assay plates; KKLEB CF airway cells viability, ATPlite luminescence, overnight; active compounds read low; cells stimulated with P. aeruginosa culture filtrate; actives 0.36% (n = 360,000); activity change (cytotoxicity), % at 5 µM;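 active = corrected activity change at or below -50% at 5 µM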
Shn3 3UTR inh: reduction of Shn3 3'UTR firefly luciferase signal, primary screen, Schnurri-3 inhibitor project, cell-based, Clone20 osteoblasts, set 2. AID 588674, 2011. Clone20 osteoblast Shn3 3'UTR firefly luciferase, 24 h. inhibition, % at 12.5 µM. actives 0.52% (n = 360,000);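 active = mean inhibition of at least 75% with every replicate also reaching 75%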
CF NFkB block: inhibitors of PAF-induced NF-kB signaling, primary screen, cell-based, GFP fluorescence, uHTS; inhibition, % at 5 µM; actives 0.86% (n = 360,000); KKLEB NF-kB-GFP reporter, GFP fluorescence overnight;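 active = at least 50% inhibition at 5 µM, scaled per plate between neutral and stimulator controls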;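 also: PAF is a Pseudomonas aeruginosa culture filtrate used as stimulus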
MITF TRPM1 inh: inhibitors of MITF-dependent TRPM1 promoter reporter, primary screen, cell-based, SK-MEL-5, single point, luciferase | SK-MEL-5 TRPM1 promoter luciferase, 24 h | AID 488899, 2010 | inhibition, % at 12.5 µM | actives 0.83% (n = 330,000);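 active = mean inhibition across replicates of 60% or more, whatever share of single replicates reaches that level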
HIF-2a block: HIF-2a reporter inhibitors, primary screen, luminescence, 786-0 RCC cells | actives 0.72% (n = 360,000) | 786-0 RCC cells HIF-2a reporter, luciferase luminescence, overnight | inhibition, % at 18.8 µM;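 active = inhibition of the luminescence signal of 40% or more relative to plate controls, in a single-dose primary screen at 18.75 µM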
Peg3 prom inh: Peg3 promoter-driven luciferase inhibitors, primary screen, cell-based, HeLa, luciferase luminescence; HeLa PEG-Prom luciferase reporter, overnight; inhibition, % at 20 µM; actives 1.7% (n = 360,000); AID 588405, 2011;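 active = inhibition of at least 50% at 20 µM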
Numbers stand for hits; . = inactive; / = no result shown.

SMILES | KKLEB cytotox | Shn3 3UTR inh | CF NFkB block | MITF TRPM1 inh | HIF-2a block | Peg3 prom inh
Cc1nc2cc(C)c(C)cc2s1 | . | . | . | . | . | .
Cc1nn(CC(=O)NCCCN2CCN(Cc3ccccc3)CC2)c(=O)c2cc(-c3ccccc3)nn12 | . | . | . | . | . | .
O=c1[nH][nH]cc1C=NCc1cccc(C(F)(F)F)c1 | . | . | . | . | . | .
COc1ccc(/C=C/C(=O)C(C(N)=O)=C2SCCS2)cc1 | . | . | . | . | . | .
CCN(CC)CCNC(=S)Nc1ccc2nc(N3CCCC3)cc(C)c2c1 | . | . | . | . | . | .
NC(c1csc(Nc2ccc(C(=O)c3ccccc3)cc2)n1)C1CCCCC1 (stereo not drawn) | . | . | . | / | . | 97
CCOC(=O)N1C/C(=C\c2ccccc2)C(=O)/C(=C/c2ccccc2)C1 | . | . | 89 | 104 | 95 | 112
CSc1ncccc1C(=O)N1CCN(S(=O)(=O)c2cc(C)ccc2C)CC1 | . | . | . | . | . | .
NC(COCc1ccccc1)c1csc(Nc2ccc(C(F)(F)F)cn2)n1 (stereo not drawn) | . | . | . | / | . | 101.7
Cc1ccc(/C(N)=N/OC(=O)c2ccc(C)cc2Cl)cc1 | -64 | . | . | . | . | .
Cc1ccc(Cl)cc1N1CCN(C(=O)Cc2csc(Nc3nc(=S)[nH]c4ccccc34)n2)CC1 | . | . | . | . | . | .
O=C(Nc1nncs1)c1cc2c(s1)CCC2 | . | . | . | . | . | .
CCOC(=O)c1sc(NC(=O)CSc2nc3c(c(=O)n2-c2ccc(C)cc2)SCC3)c(C(=O)OCC)c1C | -60 | . | . | / | . | .
CC(=O)N1CCN(C(=O)CN2C(=O)NC(C)(c3ccc4ccccc4c3)C2=O)CC1 (stereo not drawn) | . | . | . | / | . | .
O=C(Cc1csc(Nc2nc(=S)[nH]c3ccccc23)n1)N1CCN(c2cccc(Cl)c2)CC1 | . | . | . | 78 | . | 82
CN(C)c1ccc(/C=C/c2cccc[n+]2[O-])cc1 | . | . | . | . | . | .
O=CNc1cc(-c2ccc(C(=O)NC3CC3)cc2)cn2c(-c3ccccc3)cnc12 | . | . | . | / | . | 60.6
COc1ccc(/C(C)=N/NC(=O)c2cccc(S(=O)(=O)N3CCCC3)c2)c(O)c1 | . | 88 | . | 73 | . | .
COc1ccc(OCCCC(=O)Nc2cc([N+](=O)[O-])ccc2C)cc1 | . | . | . | . | . | .
Cc1ccc(C(=O)Nc2c(C)n(C)n(-c3ccccc3)c2=O)cc1 | . | . | . | . | . | .
Cc1ccc(-c2nc(Nc3ccc(O)cc3)c3ccccc3n2)cc1 | . | . | . | . | . | 59.3
CC1(C(=O)OCC(=O)Nc2nnc(-c3ccccc3)o2)CC1(Cl)Cl (stereo not drawn) | . | . | . | . | . | .
Cc1sc2ncnc(SCC(=O)N3c4ccccc4Sc4ccc(Cl)cc43)c2c1C | . | . | . | . | . | .
COc1ccc(/C=N/N=C/c2ccc(OC)c(OC)c2)cc1OC | . | . | . | . | . | .
FC(F)Sc1ccc(NC(=S)NC2CCCCC2)cc1 | . | . | . | . | . | .
SMILES | KKLEB cytotox | Shn3 3UTR inh | CF NFkB block | MITF TRPM1 inh | HIF-2a block | Peg3 prom inh
COc1ccc(C(C#N)CC(=O)c2ccc(OC)c(OCc3ccccc3)c2)cc1OC (stereo not drawn) | . | . | . | / | . | .
C=CCc1cccc2cc(C(=O)Nc3ccc(CC(=O)O)cc3)c(=O)oc12 | . | . | . | . | 64 | .
Cc1ccc(NC2=C(N3CCCCC3)C(=O)c3ccccc3C2=O)cc1 | . | . | . | . | . | .
CN(Cc1c(F)cccc1Cl)C(=O)c1cccc(S(=O)(=O)N2CCN(Cc3ccccc3)CC2)c1 | . | . | . | . | . | .
Brc1ccc2c(c1)-c1ccccc1C1=NCCN12 | . | . | . | / | . | 87
CCC(C)Sc1cc(-c2nc3ccccn3c2NC2CCCCC2)ccc1OC (stereo not drawn) | . | . | . | . | . | 95
CC(C)CCNc1nc(N)c([N+](=O)[O-])c(N2CCCCCC2)n1 | . | 86.8 | . | . | . | .
COc1ccc(Br)cc1CN1CCN(Cc2c[nH]c3ccccc23)CC1 | . | . | . | . | . | 52
Cc1noc2ncnc(Oc3ccc4ccccc4c3)c12 | . | . | . | . | . | .
CCOC(=O)Cc1csc(SCC(=O)N2CCN(c3ccccc3)CC2)n1 | . | . | . | . | . | .
Cc1ccc(NC(=O)c2ncn(CCCN3CCN(Cc4cccc5ccccc45)CC3)n2)cc1C | . | . | . | . | . | 97
COc1ccc(/C=C2/SC(=S)N(CCCC(=O)N3CCN(C)CC3)C2=O)cc1 | . | . | . | . | 69 | .
Cc1cc2ncn(/N=C/c3ccc([N+](=O)[O-])o3)c2cc1C | . | . | . | 85 | . | .
CN1CCN(c2ccc(Nc3ccnc4cc(Cl)ccc34)cc2)CC1 | . | . | . | . | . | 61
O=c1oc2ccccc2cc1-c1cn2cccnc2n1 | . | . | . | . | . | .
CC(C)N1CCc2c(sc(NC(=O)c3ccc(S(=O)(=O)N4CCCCC4C)cc3)c2C(N)=O)C1 (stereo not drawn) | . | . | . | . | . | 67.6
Cc1onc(-c2ccccc2)c1C(=O)Nc1ccc(S(=O)(=O)NC(C)(C)C)cc1 | . | . | . | . | . | .
